Data from the supplement of paper PMC9948646.

Test system: gramicidin D channels in DC22:1PC lipid vesicles (bilayer-modifying potency)
Experiment: initial Tl+ fluorescence quench rate relative to no-drug control (NormRate, gramicidin monomer-dimer shift) (ratio (fold of control)); higher = stronger bilayer-modifying effect (equilibrium shifted toward conducting dimers), active = 1.5 or more
Conditions: 10 µM; lipid concentration 50 µM; temperature: 25 °C
Method: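 Stopped-flow fluorescence quench assay: ANTS-loaded DC22:1PC large unilamellar vesicles doped with gramicidin D (1:2000), 50 µM lipid, equilibrated 10 min with 10 µM drug (0.1% DMSO), mixed with Tl+ quench buffer at 25°C. Initial quench rate (Tl+ influx) was fitted with a modified stretched exponential and normalised to the no-drug control rate (NormRate); duplicates from two independent LUV preparations (triplicates for 7 drugs).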

Row | Compound | initial Tl+ fluorescence quench rate
1 | c1cncc(NCc2ccc(-c3cc4ccncc4cc3OC3CCNCC3)s2)c1 | 1.32 (inactive)
2 | COc1nc2ccc(Br)cc2cc1[C@@H](c1ccccc1)[C@@](O)(CCN(C)C)c1cccc2ccccc12 | 6.48 (active)
3 | CCCNC(=O)N1CCC2(CC1)CC(=O)c1cc(C)ccc1O2 | 1.15 (inactive)
4 | COc1cc(Br)cc2cc(C(=O)Nc3cccc(C(F)(F)F)c3)c(=O)oc12 | 1.05 (inactive)
5 | Cc1cccc(-c2nc(Nc3ccncn3)c3sccc3n2)n1 | 1.81 (active)
6 | CCc1ccccc1-n1c(C)cn2c3c(=O)n([C@@H](C(=O)OC)C(C)C)c(=O)n(C)c3nc12 | 1.2 (inactive)
7 | Cc1ccc(S(=O)(=O)N2CCN(C(=O)c3cc(-c4ccccc4)[nH]n3)CC2)cc1 | 1.38 (inactive)
8 | [H]/N=C(\Nc1ccc(Cl)cc1)Nc1nc(C)cc(NCCc2ccccc2)n1 | 3.21 (active)
9 | CC[C@H](CO)NCCN[C@H](CC)CO | 1.02 (inactive)
10 | Cc1ccc(C(=O)Nc2ccc(S(=O)(=O)O)c3cc(S(=O)(=O)O)cc(S(=O)(=O)O)c23)cc1NC(=O)c1cccc(NC(=O)Nc2cccc(C(=O)Nc3cc(C(=O)Nc4ccc(S(=O)(=O)O)c5cc(S(=O)(=O)O)cc(S(=O)(=O)O)c45)ccc3C)c2)c1 | 2.56 (active)
11 | CCc1ccc([C@@H](NCc2nc(N)nc(N(C)C)n2)C(C)C)cc1 | 1.08 (inactive)
12 | CCN(CC)CCCN1CCN(C(=O)c2cccc(-c3noc(C(F)(F)F)n3)c2)CC1 | 1.25 (inactive)
13 | Nc1ncc(Br)cc1-c1nc2cc(Cl)cnc2[nH]1 | 1.06 (inactive)
14 | Nc1ncnc2c1ncn2C[C@@H](O)[C@@H](O)C(=O)O | 1.05 (inactive)
15 | CC[C@H](NC(=O)c1ccccc1NC(=O)c1ccc(C)cc1)C(=O)OC | 1.32 (inactive)
16 | O=C(c1[nH]nc2c1CCCC2)N1CCN(Cc2ccc3c(c2)OCO3)CC1 | 1.03 (inactive)
17 | Clc1ccc(-n2cc(COc3ccnc4ccccc34)nn2)cc1 | 1.13 (inactive)
18 | O=C([C@@H](c1ccc(Cl)cc1)c1cccnc1)N1CCN(c2ccc(C(F)(F)F)cc2)CC1 | 10.5 (active)
19 | Cc1ccc2nc(C)c(-c3ccn(Cc4ccccc4)n3)n2c1 | 1.28 (inactive)

Row | Compound | initial Tl+ fluorescence quench rate
20 | C[C@H]1CS(=O)(=O)CCN1/N=C/c1ccc([N+](=O)[O-])o1 | 1.02 (inactive)
21 | CS(=O)(=O)Cc1nc2ccccc2oc1=O | 1.08 (inactive)
22 | Cc1nn2c(=O)c3c([nH]c2c1-c1ccc(Cl)cc1)CCCC3 | 1.13 (inactive)
23 | COc1cccc(OCC(=O)c2ccc(Br)cc2)c1 | 1.06 (inactive)
24 | Cc1[nH]c2cc(F)cc(F)c2c(=O)c1-c1ccc(Oc2ccc(OC(F)(F)F)cc2)cc1 | 1.11 (inactive)
25 | O=C(Nc1nnc(S)s1)c1cc(Br)ccc1Cl | 1.2 (inactive)
26 | CCCCN(CCCC)c1c(C#N)cc(S(=O)(=O)Nc2ccccc2)cc1C#N | 1.1 (inactive)
27 | CC(C)(C)c1ccc(N[C@@H]2CCCC[C@H]2NC(=O)c2ccco2)cc1 | 1.36 (inactive)
28 | Cc1cc(NC(=O)c2ccc(S(=O)(=O)N(Cc3ccccc3)C(C)C)cc2)no1 | 1.14 (inactive)
29 | c1ccc(-c2cc(N3CCCCC3)c3ccccc3n2)nc1 | 1.08 (inactive)
30 | COC(=O)Nc1nc2cc(C(=O)c3ccccc3)ccc2[nH]1 | 1.04 (inactive)
31 | Cc1ccc2cc([C@@H]3NC(=O)c4ccccc4N3)c(Cl)nc2c1 | 1.08 (inactive)
32 | COc1cccc(-c2nc3c(N4CCCC4)cccc3n2C[C@H]2CCCN2)n1 | 1.21 (inactive)
33 | CCc1nc2ccccc2n1C[C@H](O)COc1cc(C)ccc1Cl | 2.91 (active)
34 | Clc1ccc(Cl)c(CO[C@H]2CCCC[C@@H]2n2ccnc2)c1 | 1.09 (inactive)
35 | COC[C@H](C)NC(=O)CSc1ncnc2sc(-c3ccccc3)cc12 | 1.33 (inactive)
36 | COc1ccc2nc(C)cc(OCC(=O)NCc3ccccc3)c2c1 | 1.06 (inactive)
37 | CC[C@@H]([C@H](C)O)n1ncn(-c2ccc(N3CCN(c4ccc(OC[C@@H]5CO[C@@](Cn6cncn6)(c6ccc(F)cc6F)C5)cc4)CC3)cc2)c1=O | 7.69 (active)
38 | O=C(Nc1ccc(F)c(-c2nc3cc(-c4ccccc4)cnc3[nH]2)c1)N1CCCC1 | 1.72 (active)
